Compound activity: PubChem, National Center for Advancing Translational Sciences (NCATS)
G9a block: G9a (human) methyltransferase inhibition | Q96KQ7 | G9a H3K9 monomethylation, AlphaScreen, 2 h | Potency, µM (highest dose often 102 µM), inactives show at the highest dose activity, negative = inhibition, most hits filed as inhibitors | 350,000 compounds, 8.8% hits | AID 504332; also: % is scaled to controls: 0 for no effect and ±100 for the full control effect; nearly all actives have a fitted effect of over 75% in size
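Readings reflect AlphaScreen signal from monomethyl-H3K9 antibody detection. HMT at 20 nM; substrate b-H3K9 500 nM; cofactor SAM 20 uM; 2 h RT reaction; compounds tested as titrations in qHTS with 15 min preincubation.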
Glioma ERSR ind: inducers of ER stress response in human glioma cells | U87-MG GRP78 promoter luciferase reporter, 16 h | 420,000 compounds, 0.02% hits | AID 602332 | Potency, µM, for the others: top-dose activation, most hits filed as activators; also: series mostly up to about 76 µM; % of control where 0% means no effect; nearly all actives have a fitted effect of over 35% in size
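Stably transfected U87-MG glioma cells carrying a GRP78-based luciferase sensor; 16 h compound incubation. Luminescence end-point read 10 min after Bright-Glo addition at room temperature.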
Sfp inh: inhibitors of Bacillus subtilis Sfp phosphopantetheinyl transferase; Potency, µM, without a hit: largest response in the series, negative = inhibition, actives largely listed as inhibitors; 310,000 compounds, 3.5% hits; AID 1490; Biochemical Sfp PPTase activity, qHTS;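 also: the enzyme is Sfp with the accession as filed and its product quenches rhodamine fluorescence; 0% = enzyme reaction without inhibitor and -100% = no enzyme wells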
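With Hepes-Na pH 7.6 buffer containing 10 mM MgCl2, Sfp (15 nM) modified BHQ-2-YbbR (12.5 uM) using rhodamine-CoA (5 uM). Two reads 30 minutes apart at 525/598 nm yielded each well's rate.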
VDR inh: blocks the human vitamin D receptor. AID 504847. VDR-SRC2-3 peptide fluorescence polarization, 2 h. Potency, µM, inactives show max response, negative = inhibition, most hits filed as inhibitors. 400,000 compounds, 0.93% hits; also: % is scaled to controls: 0 for no effect and ±100 for the full control effect
Target sequence (P11473 whole entry, looked up): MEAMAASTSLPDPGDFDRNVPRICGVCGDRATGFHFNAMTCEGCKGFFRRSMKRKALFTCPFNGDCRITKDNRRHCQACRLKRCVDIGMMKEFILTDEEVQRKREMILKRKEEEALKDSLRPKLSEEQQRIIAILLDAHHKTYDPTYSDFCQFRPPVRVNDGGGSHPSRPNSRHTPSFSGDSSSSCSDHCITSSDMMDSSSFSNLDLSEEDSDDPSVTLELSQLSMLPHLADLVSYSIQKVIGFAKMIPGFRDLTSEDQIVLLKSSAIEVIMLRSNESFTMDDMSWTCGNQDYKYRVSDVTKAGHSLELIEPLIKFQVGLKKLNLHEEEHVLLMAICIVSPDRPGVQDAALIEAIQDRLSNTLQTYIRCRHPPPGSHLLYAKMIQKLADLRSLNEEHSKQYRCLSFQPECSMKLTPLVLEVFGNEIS
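Inhibition of the VDR/SRC2-3 peptide interaction is quantified by fluorescence polarization. Compounds (23 nl, pintool) incubate with the reagents for 2 hours at ambient room temperature.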
ALOX12 inh: ALOX12 (human) lipoxygenase inhibition; 580,000 compounds, 1.1% hits; AID 1671190; Potency, µM (titrated, usually from 108 µM), without a hit: top-dose activity change, negative = inhibition, actives largely listed as inhibitors; P18054; purified 12hLO, xylenol orange hydroperoxide absorbance; also: % is scaled to controls: 0 for no effect and ±100 for the full control effect
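Purified human 12hLO at 150 nM in 25 mM Hepes, 0.01% Triton X-100, pH 7.0, preincubated 15 min at room temperature with compound. Reaction started with 40 uM arachidonic acid, 30 min at room temperature. Hydroperoxide measured by Fe-xylenol orange, 573/405 nm absorbance ratio.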
The depositor's hits bear a star; ? = inconclusive; / = no result given; ! = repeats disagree; [ ] = remark or other dose. Many of the other results were omitted from the sample, so hits are more common in it than they were. Calls follow the shape of the dose curve; as a rule, active = well fitted curve in the direction sought with a large enough effect; inconclusive = small, poorly fitted or top-dose-only effect, or another doubt; inactive = no such curve, though single readings can be large; an effect the other way counts as inactive or inconclusive. Potency is read from the fitted curve at half-maximal effect.

SMILES	G9a block	Glioma ERSR ind	Sfp inh	VDR inh	ALOX12 inh
CC1CCC2C(C1)c1sc(=O)[nH]c1SC2(C)C (stereo not given)	50µM*	-3%	8%	-9%	-26%
Cc1nc(NCc2ccc3c(c2)OCO3)c2oc3ccccc3c2n1	?	-2%	-2%	-1%	22µM*
COC(=O)c1ccc(/C=C2\CCc3cc(OC)ccc3C2=O)cc1	/	/	/	/	-2%
O=C(NNc1ccccc1[N+](=O)[O-])Nc1cccc(Cl)c1	-143%[59 µM]	-3%	-11%	79µM*	?
COc1ccc(NC(=S)Nc2ccc(OC(F)F)cc2)cn1	?	0%	3%	7%	?
CCN1CCN(CCOCCOc2ccccc2-c2ccccc2)CC1	7.9µM*	/	50µM*	/	/
COc1ccc(NC(=S)Nc2ccccc2SC)c(OC)c1	/	-1%	-27%	-18%	?
O=C(C1CC1)N1CCN(c2ccc(O)cc2)CC1	25µM*	-4%	?	10%	?
O=C(O)CNS(=O)(=O)c1ccc2[nH]c(=O)c(=O)[nH]c2c1	56µM*	-3%	7%	-10%	-7%
CCCCCCC12C(=Cc3cc4c(cc31)OCCO4)c1cc(OC)c(OC)cc1C(CC(=O)O)N2C(=O)OC (stereo not given)	/	/	/	/	40µM*
CNC(=O)c1c(NC(=O)c2nc3ccccc3s2)sc2c1CCC2	40µM*	/	18µM*	/	/
Cc1ccc(C)c(NC(=S)N2CCN(c3ccccn3)CC2)c1	/	-2%	-1%	-13%	-4%
Cc1ccccc1NCCNc1ccccc1C	45µM*	-1%	-10%	0%	11%
COC(=O)c1ccc(CSc2cc(C)c3ccccc3n2)o1	88%	4%	25µM*	?	233%
COc1ccc(OC)c(NC(=O)Nc2ccc3c(c2)OCO3)c1	79µM*	5%	0%	0%	-23%
Cc1ccc(NCc2ccccc2OCc2ccccc2F)cc1	?	-2%	-3%	12%	0%
COc1ccc(OCCn2cncn2)cc1	22µM*	0%	-3%	-3%	-6%
COc1cc(NC(=O)CSc2ncc(-c3ccc(F)cc3)o2)cc(OC)c1	/	/	/	/	-14%
CNC(=O)CCC[C@H]1NC[C@@H]2CC1CN(Cc1ccccc1)C2	/	/	/	/	8.9µM*
O=C(NC1CCSc2ccccc21)c1cc([N+](=O)[O-])ccc1N1CCOCC1 (stereo not given)	56µM*	1%	/	-20%	-14%
COc1ccc(-c2cc(C[C@H]3CNCC[C@H]3CC(=O)NCc3ccc(F)cc3)no2)cc1	/	/	/	/	-12%
CC(C)NS(=O)(=O)c1cccc(C(=O)N2CCCC2c2ccc3c(c2)OCCO3)c1 (stereo not given)	/	/	/	/	12%
CCOc1ccc(Br)cc1C(=S)N1CCCC1	17%[0.501 µM]	-1%	-1%	-19%	41%
Cc1cc(C)cc(N2CCN(c3cc(C4CC(O)C4)nc(C)n3)CC2=O)c1 (stereo not given)	/	/	/	/	48%
Cc1ccc(C)c(-c2nn(-c3cc(N4CCN(CCO)CC4)ccc3[N+](=O)[O-])c(=O)c3ccccc23)c1	40µM*	-2%	-26%	14%	?
SMILES	G9a block	Glioma ERSR ind	Sfp inh	VDR inh	ALOX12 inh
COc1ccc(N=C2S/C(=C\c3ccco3)C(=O)N2CC(C)C)cc1	35µM*	-4%	-1%	19%	?
CCCCn1c(NCc2ccccn2)nc2ccccc21	?	0%	56µM*	6%	4%
Nc1ncc([N+](=O)[O-])c(Oc2ccccc2F)n1	14%	1%	9%	8%	0%
C[n+]1cn(CC(O)COCc2ccccc2)c2ccccc21 (stereo not given)	/	1%	-13%	2%	40µM*
CSc1ncccc1C(=O)NNc1cc(Cl)ccc1Cl	45µM*	3%	-2%	7%	/
CC(C)=CCOc1ccc2ccc(=O)oc2c1	7%[12.7 µM]	0%	3%	-2%	17%
Cc1ccccc1Nc1nc(-c2sc(NC(=O)c3ccc([N+](=O)[O-])cc3)nc2C)cs1	25µM*	/	-10%	/	/
CCc1c(C)sc(NC(NC(C)=O)(C(=O)OC)C(F)(F)F)c1C#N (stereo not given)	?	-4%	7%	2%	5%
O=C(Nc1ccccc1N1CCCCC1)c1ccc([N+](=O)[O-])o1	11µM*	-1%	/	-1%	?
